Pf growth 96h – P. falciparum growth inhibition at 96 hours; Potency, µM (series often up to 28.7 µM), without a hit: top-dose activity change, negative = inhibition, usual class: inhibitors; 6.9% of 320,000 active; P. falciparum luciferase reporter growth, 96 h; further: potency means the concentration at half of the fitted maximal effect; on the % scale 0 is the no-effect control and ±100 the full control effect
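Erythrocytes infected with luciferase-expressing P. falciparum were dispensed at 2% hematocrit and 0.05% parasitemia (final), then incubated with compounds 96 hours at 37 C in 5% CO2. Luminescence after detection reagent addition reported growth.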
Marburg entry inh – blocks Marburg virus binding to or entry into cells; Marburg virus pseudotyped entry inhibition, cell reporter; Potency, µM (titrated, usually from 37.8 µM), for the others: at the highest dose activity change, negative = inhibition, usual class: inhibitors; 1.8% of 300,000 active; AID 540276; calls by dose curve; tested in HEK293 cells; further: potency means the concentration at half of the fitted maximal effect; on the % scale 0 is the no-effect control and ±100 the full control effect
Shiga toxin inh – blocks Shiga toxin action in Vero cells | Vero cells, Shiga toxin protein synthesis inhibition reporter | inhibition, % at 38.7 µM | AID 2315 | 9.2% of 290,000 active; in the data active means inhibition mostly above about 28%, no sharp cut-off; inactive means mostly below about 43%; further: 0% is about no effect
LASV entry inh – inhibitors of Lassa virus binding or cell entry. 1.2% of 300,000 active. Potency, µM (doses to about 37.9 µM), without a hit: top-dose activity change, negative = inhibition, most hits filed as inhibitors. Lassa virus pseudotype entry inhibition, cell reporter; calls by dose curve; tested in HEK293 cells; further: potency means the concentration at half of the fitted maximal effect; on the % scale 0 is the no-effect control and ±100 the full control effect; nearly all actives have a fitted effect of over 50% in size
Cycloheximide cs – affects cycloheximide protein synthesis inhibition readout, counter-screen. cell reporter, cycloheximide protein synthesis inhibition counterscreen. 12% of 300,000 active. max response, %; in the data active means max response mostly above about 13%, no sharp cut-off; inactive means mostly below about 14%; further: read at 38.3 µM for the half of the compounds with a filed dose; 0% is about no effect
Pf growth 48h – inhibits P. falciparum growth in the first generation, 48 h; P. falciparum luciferase growth in erythrocytes, 48 h; Potency, µM (highest dose often 28.7 µM), for inactives: top-dose activity change, negative = inhibition, hits mostly inhibitors; 5.9% of 310,000 active; AID 504832; further: potency means the concentration at half of the fitted maximal effect; on the % scale 0 is the no-effect control and ±100 the full control effect
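Compounds are pin-transferred into medium, infected erythrocytes (2% hematocrit, 0.1% parasitemia final) are added, and plates sit one parasite generation at 37 C in 5% CO2. Detection reagent is then added and luminescence measured.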
Active calls of the source: *; i = inactive; ? = inconclusive; . = not tested or not shown; + = active, no number; [ ] = another dose, or the depositor's remark. Sampled rows, rich in hits. Any-hit rate of the full collection: about 19%. Unless noted, the call rests on the fitted dose curve; in most records, active means well fitted inhibition curve with a large enough effect; inconclusive means small, poorly fitted or top-dose-only effect, or another doubt; inactive means no such curve, though single readings can be large or run the other way.

SMILES	Pf growth 96h	Marburg entry inh	Shiga toxin inh	LASV entry inh	Cycloheximide cs	Pf growth 48h
O=C(Nc1ccc(F)cc1F)c1ccc2c(c1)OCCO2	-18%	2.8µM*	83*	?	29*	135%
CCN(CC)CCCN(C(=O)c1ccc(Br)cc1)c1nc(-c2ccc(OC)cc2)cs1	-28%	3.5µM*	-2	?	-8	?
CCOc1ccc(C(C)NC(=S)NCc2ccc(F)cc2)cc1 (centres undefined)	-19%	?	14	?	-3	?
COc1ccc(C2CC(=O)Oc3c(C(C)C)ccc(C)c32)cc1 (centres undefined)	.	.	i	.	-4	.
COc1ccc(OC)c(-n2c(CN3CCC(C(N)=O)CC3)nc3ccccc3c2=O)c1	19%[5.75 µM]	6%	-7	-4%	-1	20%
CS(=O)(=O)c1ccc2nc(NC(=O)CCNC(=O)c3ccc(Cl)cc3)sc2c1	4.1µM*	-4%	.	14%[46.1 µM]	.	-40%
CC(=O)N1c2ccc(S(=O)(=O)N3CCC(C(=O)NC(C)c4ccccc4)CC3)cc2CC1C (centres undefined)	?	.	-5	.	2	-10%
O=c1c2ccccc2nc(-c2cccs2)n1-c1ccc2ccccc2c1	?	?	+	10%	29*	-3%
CC(=O)Nc1ccccc1C(=O)C(=O)Nc1ccc(C)c(F)c1	?	?	103*	-4%	59*	208%
O=C(c1ccc(-c2ccccc2)cc1)C1CCCN(Cc2ccncc2)C1 (centres undefined)	17%	?	53	?	48*	-15%
CCCn1c(NC(=O)CN2C(=O)NC3(CCCC3)C2=O)nc2ccccc21	10%	10%	.	-1%	.	-13%
CC(=O)Nc1cccc(Oc2cnc3ccccc3n2)c1	83%	1%	46*	0%	17*	77%
CC1(CCC#N)N=C(SCCC#N)N(c2ccccc2)C1=O (centres undefined)	?	5%	-10	6%	-3	26%
CCCc1cc(C(=O)Nc2cc(Br)ccc2O)no1	-17%	.	57*	.	22*	5.2µM*
CC(C)CNCC1OCc2ccccc2CO1	9%	19%[46.1 µM]	-6	9%	-2	2%
CCOc1ccc(N(CC(=O)N2CCN(c3ccc(F)cc3)CC2)S(=O)(=O)c2c(C)noc2C)cc1	?	.	-4	.	-1	10µM*
NS(=O)(=O)c1ccc(CNC(=S)NCc2ccc(F)cc2)cc1	10µM*	8%	-9	3%	-3	37%
Cc1nc(C)c(-c2csc(Nc3ccc(O)c(C(=O)O)c3)n2)s1	?	9%	9	-1%	-1	-6%
NNC(=O)c1cccc(COc2ccccc2Br)c1	i	?	100*	?	81*	383%
CCOc1ccc(S(=O)(=O)N2CCN(C(=O)CCOc3ccccc3C)CC2)cc1	?	?	.	?	.	10µM*
CCOc1cccc(-c2c(C(=O)N/N=C(\C)c3ccncc3)nnn2-c2nonc2N)c1	?	-19%[46.1 µM]	-10	11%[46.1 µM]	-11	-6%
O=c1c2c(nc3cc(-c4ccc(F)cc4)[nH]n13)CCCC2	29%	?	74*	?	39*	401%
COc1ccc(Cl)cc1NC(=O)COC(=O)c1ccc(Cl)nc1	24%	.	.	.	.	-2%
O=C(c1cc(=O)[nH]c2ccc(Br)cc12)N1CCC2(CC1)OCCO2	237%	4%	-23	16%	-4	17%
COc1ccc(C(c2c(C)[nH]n(-c3ccccc3)c2=O)c2c(C)[nH]n(-c3ccccc3)c2=O)cc1OC	?	-1%	-6	13%	-2	7%
SMILES	Pf growth 96h	Marburg entry inh	Shiga toxin inh	LASV entry inh	Cycloheximide cs	Pf growth 48h
NNS(=O)(=O)c1ccc(Sc2ccccn2)c([N+](=O)[O-])c1	17%	.	36	.	15*	10%
COc1cccc(C(=O)/C=C/Nc2ccc(S(=O)(=O)Nc3cccc(C(C)=O)c3)cc2)c1	?	?	97*	?	57*	-73%
O=C1NC2=C(C(=O)CCC2)C(c2ccccc2[N+](=O)[O-])N1 (centres undefined)	27%	15%[46.1 µM]	-11	22%	-8	1%
CCOc1cc(S(=O)(=O)NC2CCCC2)ccc1Cl	-3%	?	-5	-1%	10	14%
Nn1cc(-c2ccccc2)nc1SCC(=O)NCC1CCCO1 (centres undefined)	23%	1%[46.1 µM]	8	14%	6	24%
COC(=O)c1sccc1NC(=O)c1cc2c(s1)CCCC2	.	0%	-10	17%	13*	12%
N#CCCN/N=C(\Cc1nc2ccccc2[nH]1)c1ccccc1	?	3%	39	36%	19	.
COc1ccc(N2CCN(CC(=O)Nc3cc(C)on3)CC2)cc1	19%	6%	-17	1%	-6	6%
COc1ccc(/C=C/C(=O)Oc2cccc(/C=N/NC(=O)COc3c(C)cccc3C)c2)cc1	-2%	?	105*	?	53*	23%
COc1cc(NC(=O)C(CC(C)C)NS(=O)(=O)c2ccc3c(c2)oc(=O)n3C)c(C(=O)O)cc1OC (centres undefined)	.	?	.	0%[46.1 µM]	.	.
Cn1cnc(S(=O)(=O)Nc2ccc(Cl)c(C(F)(F)F)c2)c1	29%	2%[46.1 µM]	-15	-1%[46.1 µM]	-4	17%
O=C(c1ccc(OC2CCN(Cc3ccc(F)cc3)CC2)cc1)N1CCCC1	?	.	-6	.	-2	?
CCC(=O)Nc1ccc(F)c(Cl)c1	5%	-13%	24	-4%	3	-3%
CCOc1ccc2nc(SCC(=O)NC3CC3)sc2c1	61%	.	20	.	15*	21%
CC(C)c1ccc(NC(=O)c2cc(Br)ccc2Br)cc1	?	.	60*	.	43*	-13%
CCN1C(=O)[C@H]2[C@@H](c3ccc(C)cc3)N3C(=O)N(c4ccc(C(F)(F)F)cc4)C(=O)[C@@]3(CC)[C@H]2C1=O	-11%	.	-2	.	-2	?
O=C(CN1C(=O)C2C3C=CC(C4CC34)C2C1=O)NCc1ccco1 (centres undefined)	117%	-29%[46.1 µM]	-3	4%	-3	12%
COc1ccc(NC(=O)CN2C(=O)C(c3ccc(C)cc3)=NC23CCCCCC3)cc1Cl	.	?	.	-22%[46.1 µM]	.	.
COC(=O)c1ccccc1NC(=S)N(Cc1ccc2c(c1)OCO2)Cc1cc2ccc(OC)cc2[nH]c1=O	34%	?	-10	?	-1	9.3µM*
COC(=O)C1=C(c2ccc(OC(F)(F)F)cc2)C[C@@H]2CC[C@H]1N2C(=O)NCCOc1ccccc1	4.7µM*	.	.	.	.	12µM*
Nc1cc(N)nc(SCCOc2ccccc2F)n1	9%	?	121*	12%	70*	76%
O=C(Nc1nc(-c2cccs2)cs1)c1cccc(S(=O)(=O)N2CCCCCC2)c1	.	?	99*	-16%	21*	-21%
CCn1c(SCC(=O)O)nnc1-c1ccccc1	-1%	-11%	15	-34%	-2	14%
COc1ccccc1OCC#CCSc1ncccn1	-12%	.	54	.	24*	0%
CCCCCNc1nc(N2CCCC2)c2c(c1C#N)CCN(C)C2	0%	?	-18	?	-10	4.1µM*
O=[N+]([O-])c1ccc(N/N=C/c2sc(N3CCOCC3)nc2-c2ccccc2)c(S(=O)(=O)Nc2ccccc2Cl)c1	?	.	-1	.	1	1.5µM*
Cn1c(SCC(=O)N2CCN(c3ccccc3)CC2)nnc1-c1ccncc1	12µM*	0%	14	15%	-5	-26%
COc1ccc(CCNc2c(C)c(C)nc3ncnn23)cc1	1%[5.75 µM]	?	-14	?	-4	?
CC1(C)OC(=O)C(=NNc2ccc(Cl)cc2)C(=O)O1	-8%	?	63*	22%	60*	.

Assay outcomes deposited in PubChem by National Center for Advancing Translational Sciences (NCATS).
